About 2,200 (92%) of roughly 2,400 compounds were called active.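 The calls were made as follows: active = mean inhibition over triplicate runs exceeds the cutoff derived for the earlier primary screen (cut at about 25% in these data); inactive = the rest.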 So high a share suggests a set chosen from earlier hits. This is one part of the list.
target: Platelet-activating factor acetylhydrolase IB subunit alpha2 (Homo sapiens) (UniProt P68402); assay: inhibition of human PAFAH1B2 catalytic subunit – biochemical, fluorescence polarization, FP-rhodamine probe, triplicate, confirmation (AID 493034); settings: recombinant PAFAH1B2, FP-rhodamine probe fluorescence polarization; at 3.39 µM; active compounds read high;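 also: 0% = enzyme with DMSO and 100% = wells lacking PAFAH1B2 protein; inhibitors lower polarization by leaving the probe unbound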
Sequence (P68402 whole entry, looked up): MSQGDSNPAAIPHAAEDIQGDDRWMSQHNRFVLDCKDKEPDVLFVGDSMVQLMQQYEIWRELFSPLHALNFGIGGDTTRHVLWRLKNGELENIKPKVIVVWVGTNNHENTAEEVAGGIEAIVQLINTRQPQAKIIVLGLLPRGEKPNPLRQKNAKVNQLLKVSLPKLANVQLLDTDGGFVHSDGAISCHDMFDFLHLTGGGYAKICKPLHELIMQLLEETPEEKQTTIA

| SMILES | inhibition |
| --- | --- |
| CCCn1cnc2cc(NCc3ccc(Br)cc3)ccc21 | 33.7% (active) |
| Cc1ccc(S(=O)(=O)N2[C@@H](c3ccccc3)C(C(=O)O)=CC[C@H]2c2cccc(C)c2)cc1 | 21.1% (inactive) |
| Cn1nc(C(=O)NCCc2ccc(Cl)cc2)c2c1-c1ccccc1S(=O)(=O)C2 | 23.3% (inactive) |
| O=C(C[C@H]1C/C=C/CC[C@H](Cc2ccc(F)cc2)C(=O)O[C@H](c2ccccc2)CNC1=O)NCCO | 23.6% (inactive) |
| COC(=O)CSc1nnc(SCc2ccc(Cl)cc2)s1 | 20.6% (inactive) |
| Cc1occc1C(=O)O/N=C(\N)c1ccc(Cl)cc1 | 27.4% (active) |
| O=C(O)COc1ccc(Br)cc1C(c1c(C(=O)O)[nH]c2ccccc12)c1c(C(=O)O)[nH]c2ccccc12 | 46.4% (active) |
| CCOC(=O)c1sc(NC(=O)CN(CC(C)C)CC(C)C)c(C(=O)OCC)c1C | 6.46% (inactive) |
| CNC(=S)N(Cc1ccc(OC)cc1)C1CC(=O)N(c2ccc(Cl)cc2)C1=O (configuration not stated) | 23.9% (inactive) |
| Nc1nc(-c2ccc(Br)cc2)cs1 | 92.3% (active) |
| O=C(COC(=O)CCSc1ccccc1)Nc1cc(F)ccc1F | 10.5% (inactive) |
| Nc1nc(-c2ccccc2)cs1 | 35.5% (active) |
| COc1cccc(/C=N/N2CCN(c3ccc(Cl)cc3)CC2)c1OC | 23.6% (inactive) |
| CC(C)CC(C(=O)O)N1C(=O)C2C3CC(C2C1=O)C1C(c2ccccc2)c2sc(=O)[nH]c2SC31 (configuration not stated) | 39.3% (active) |
| O=C(O)C/C(=C\c1cc2c(cc1Br)OCO2)c1nc2ccccc2s1 | 22.2% (inactive) |
| N#Cc1c(NC(=O)Cn2c(=O)oc3ccccc32)oc(-c2ccccc2)c1-c1ccccc1 | 45% (active) |
| COC(=O)c1cc(NS(=O)(=O)c2ccc(N3CCCCCC3)c([N+](=O)[O-])c2)cc(C(=O)OC)c1 | 23.8% (inactive) |
| O=C(NNC(=O)C12CC3CC(CC(C3)C1)C2)c1cccc([N+](=O)[O-])c1 | 18.9% (inactive) |
| Cc1cc(N2CCCC2=O)cc(C)c1S(=O)(=O)NCCOc1ccc(C(C)(C)C)cc1 | 33.7% (active) |

| SMILES | inhibition |
| --- | --- |
| NC1=NC(=O)/C(=C/c2cn(CCC(=O)O)nc2-c2ccc(F)cc2)S1 | 38.2% (active) |
| C[C@H]1CN([C@@H](C)CO)C(=O)c2cccc(NC(=O)Nc3ccc(C(F)(F)F)cc3)c2O[C@@H]1CN(C)C(=O)Nc1ccc(F)cc1 | 57% (active) |
| CC1CCN(S(=O)(=O)c2ccc(NC(=O)CN3CCOCC3)cc2)CC1 | 20.2% (inactive) |
| COC(=O)c1sccc1NC(=O)CC1C(=O)NCCN1C(=O)Nc1ccc(OCc2ccccc2)cc1 (configuration not stated) | 52.2% (active) |
| Cc1ccc([N+](=O)[O-])c(-c2n[nH]c(=S)n2-c2cccc(Cl)c2)c1 | 24% (inactive) |
| C[C@H](NC(=O)c1nc[nH]c1C(=O)NCC(=O)OCc1ccccc1)c1ccccc1 | 23.8% (inactive) |
| CC(C)C(C(=O)Nc1nccs1)c1ccc(Cl)cc1 (configuration not stated) | 17.2% (inactive) |
| CCOC(=O)Cc1csc(NC(=O)CSc2nc(-c3ccccc3)c(C#N)c(=O)[nH]2)n1 | 63.6% (active) |
| CC(C)(C)NC(=O)C(=O)NNC(=O)COc1ccc(Br)cc1 | 23.5% (inactive) |
| O=C(Nc1ccccc1Cl)Oc1ccc(-c2ccccc2)cc1 | 53.8% (active) |
| O=C(NCc1ccc(Cl)cc1)C(=O)NCC1OCCN1S(=O)(=O)c1cc(F)ccc1F (configuration not stated) | 20.3% (inactive) |
| O/N=C/c1ccc2ccccc2c1 | 43.9% (active) |
| CN1CCN(S(=O)(=O)c2ccc(Sc3nnc(-c4cccs4)n3-c3ccccc3)nc2)CC1 | 21.5% (inactive) |
| CCOc1ccc(OCCSc2nc3ccccc3c(=O)[nH]2)cc1 | 3.03% (inactive) |
| O=C(Cc1ccc(Br)cc1)c1ccc(O)cc1O | 70.8% (active) |
| Cc1csc(SCC(=O)NCCc2ccc(Cl)cc2)n1 | 22.8% (inactive) |
| CC(C)C1Nc2ccc(S(N)(=O)=O)cc2C2C=CCC21 (configuration not stated) | 23% (inactive) |
| CCc1ccc(-c2nc(CSCC(=O)N3CCN(c4ccccn4)CC3)c(C)o2)cc1 | 53% (active) |
| NS(=O)(=O)c1cccc(NC(=O)CC23CC4CC(C2)CC(CC(=O)Nc2cccc(S(N)(=O)=O)c2)(C4)C3)c1 | 27.4% (active) |

| SMILES | inhibition |
| --- | --- |
| COc1cc(C=O)ccc1OCCSc1ccc(C)cc1 | 23% (inactive) |
| N#CC1(C#N)CC(C=O)=C(N)C1(C#N)CC(=O)C12CC3CC(CC(C3)C1)C2 (configuration not stated) | 17.2% (inactive) |
| Nc1ccc(CSc2ccc(Cl)cc2)cc1 | 21.7% (inactive) |
| CCOC(=O)CSc1nnc(NC(=O)CN2CCN(C=O)CC2)s1 | 3.79% (inactive) |
| C=C1C(=O)[C@@]23[C@H](O)C[C@@H]4C(C)(C)CC[C@H](O)[C@@]4(C)[C@@H]2CC[C@@H]1[C@H]3O | 84.8% (active) |
| CC(=O)NC(Cc1c[nH]c2ccccc12)C(=O)OCC(=O)N1CCN(S(=O)(=O)c2ccc(Cl)cc2)CC1 (configuration not stated) | 84.9% (active) |
| CC1CCN(S(=O)(=O)c2cccc(C(=O)N(C)C3CCS(=O)(=O)C3)c2)CC1 (configuration not stated) | 23.7% (inactive) |
| CN(C(=O)COC(=O)c1ccc(Cl)c(S(=O)(=O)NCc2ccccc2)c1)C1CCS(=O)(=O)C1 (configuration not stated) | 19.1% (inactive) |
| CC1=CC(=NNS(=O)(=O)c2ccc([N+](=O)[O-])cc2)CC(C)(C)C1 | 23.5% (inactive) |
| CCNC(=S)NNC(=O)c1cc(-c2cccc(C)c2)nc2ccccc12 | 14.3% (inactive) |
| CCCCNC(=O)c1cccc(S(=O)(=O)N2CC3(C)CC2CC(C)(C)C3)c1 (configuration not stated) | 19.5% (inactive) |
| NNC(=S)NC1CCCCCCCCCCC1 | 47.2% (active) |
| O=C(CCN1C(=O)/C(=C/c2ccccc2)SC1=S)N[C@@H](CO)Cc1ccccc1 | 66.8% (active) |
| CN(CCc1ccccn1)C(=S)NC(=O)c1ccco1 | 3.54% (inactive) |
| CCc1ccc2nc3sc(C(=O)Nc4nnc(CC)s4)c(N)c3cc2c1 | 19.1% (inactive) |
| Cc1ccc(S(=O)(=O)N2[C@@H](c3ccc(C(C)(C)C)cc3)C(C(=O)O)=CC[C@H]2c2ccc(C(C)C)cc2)cc1 | 89.3% (active) |
| O=S(=O)(NC(=NCCc1ccc(Cl)cc1)c1ccccc1Cl)c1cccs1 | 110% (active) |
| NC(=NCCc1ccc(Cl)cc1)NS(=O)(=O)c1ccc(F)cc1 | 50.7% (active) |
| N#Cc1ccc(S(=O)(=O)N2CCc3[nH]c4ccc(F)cc4c3C2)cc1 | 31.2% (active) |

Source: PubChem BioAssay AID493034 (The Scripps Research Institute Molecular Screening Center, 2011)
